Assay outcomes deposited in PubChem BioAssay by National Center for Advancing Translational Sciences (NCATS).
Menin MLL FP TR: inhibitors of human menin-MLL interaction, mutant MLL peptide | O00255 | Menin + Texas Red MLL mutant peptide, fluorescence polarization | Potency, µM (top dose mostly 61.6 µM), inactives show at the highest dose FP activity change, negative = inhibition, hits mostly inhibitors | hit rate 0.23% among 270,000; active = well fitted inhibition curve with a large enough effect in the polarisation, with a control signal flat, not every such curve was filed as active; inconclusive = small, poorly fitted or top-dose-only effect, or effect the other way, or a change in a side signal; inactive = no such curve, though single readings can be large or run the other way; the % refers to the polarisation; note: potency is the fitted concentration of half-maximal effect; % of control where 0% means no effect
CXXC DNA block: MLL CXXC-DNA interaction inhibition; Q03164; MLL-CXXC / FITC-HOXA9 DNA fluorescence polarization; Potency, µM (highest dose often 115 µM), without a hit: at the highest dose activity change, negative = inhibition, hits mostly inhibitors; hit rate 0.037% among 290,000; active = well fitted inhibition curve with a large enough effect in the polarisation, with a control signal flat, not every such curve was filed as active; inconclusive = small, poorly fitted or top-dose-only effect, or effect the other way, or a change in a side signal; inactive = no such curve, though single readings can be large or run the other way; the % refers to the polarisation; note: potency is the fitted concentration of half-maximal effect
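Steps: dispense CXXC domain solution (7 uM) → pin compounds or unlabeled HOX-A9 DNA control → 5 min ambient → add FLSN-HOX-A9 solution (50 nM) → spin → 30 min ambient → fluorescence polarization. Tris pH 7.5/NaCl/DTT/BSA buffer.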
IDH1 R132H inh: blocks human mutant IDH1 R132H enzyme | IDH1-R132H enzyme, NADPH consumption, diaphorase/resazurin fluorescence | Potency, µM (highest dose often 76.6 µM), inactives show at the highest dose activity change, negative = inhibition, hits mostly inhibitors | hit rate 0.093% among 390,000 | AID 602179; note: potency is the fitted concentration of half-maximal effect; % is set by controls: 0 for no effect and ±100 for the full control effect; nearly all actives have a fitted effect of over 65% in size
Target sequence (O75874 whole entry R132H, stated change not applied): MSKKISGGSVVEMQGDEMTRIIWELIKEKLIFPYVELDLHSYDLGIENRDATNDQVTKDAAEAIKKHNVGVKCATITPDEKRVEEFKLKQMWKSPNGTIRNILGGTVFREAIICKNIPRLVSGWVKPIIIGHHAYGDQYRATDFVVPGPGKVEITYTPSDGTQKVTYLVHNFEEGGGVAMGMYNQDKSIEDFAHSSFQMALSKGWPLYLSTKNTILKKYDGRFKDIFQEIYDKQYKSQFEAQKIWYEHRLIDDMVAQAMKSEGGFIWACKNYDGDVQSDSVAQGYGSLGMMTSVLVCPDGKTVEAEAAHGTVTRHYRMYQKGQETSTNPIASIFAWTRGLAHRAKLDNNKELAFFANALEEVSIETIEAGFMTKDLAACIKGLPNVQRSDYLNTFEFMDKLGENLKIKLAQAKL
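IDH1-R132H (0.5 ug/mL) preincubated 30 min with compound, then NADPH (0.016 mM) and alpha-KG (2 mM) added; 80 min at RT, pH 7.5. Remaining NADPH coupled via diaphorase/resazurin to fluorescence (540/590 nm); concentration-response curves normalized to no-enzyme control.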
Akt phos inh: blocks phosphorylation of Akt; Neuro2A IGF-stimulated pAkt S473 HTRF, 20 min; hits give low values; activity change, % for hits at 50 µM; hit rate 0.32% among 360,000; in the data active = activity change below about -80%; inconclusive = mostly about -51% to -80%; note: % is set by controls: 0 for no effect and ±100 for the full control effect
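Neuro2A cells (4,500/well, DMEM with 0.5% FBS) were treated with compound at a single 50 µM final concentration, stimulated with 6 nM IGF for 20 min at 37 °C, and lysed. Phospho-Akt Ser473 was read by HTRF as 665/615 ratio ×10^4.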
LDHA inh: blocks human lactate dehydrogenase A. hit rate 0.15% among 480,000. purified LDHA, NADH/diaphorase-resazurin fluorescence; hits give low values. P00338. activity change, % (values are at about 110 or 230 µM). AID 1347041; in the data active = activity change below about -30%; inconclusive = mostly about -25% to -30%;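 note: plate controls were DMSO wells for no effect and wells without enzyme for full effect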
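LDH5 2 nM; NADH 0.06 mM, pyruvate 0.2 mM; 200 mM Tris pH 7.4, EDTA, Tween-20; 5 min RT. Detection: diaphorase 0.133 mg/mL + resazurin 37 µM, fluorescence ex540/em590 at 0 and 20 min; normalized to enzyme-free and DMSO wells.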
Menin MLL FP FL: displaces fluorescein MLL peptide from human menin | Fluorescence polarization, fluorescein-MLL peptide displacement from menin | FP activity change, % at 61.4 µM | 290,000 tested, under 10 active | AID 1766; active = well fitted curve in the direction sought with a large enough effect in the polarisation, not every such curve was filed as active; inconclusive = small, poorly fitted or top-dose-only effect, or effect the other way, or a change in a side signal; inactive = no such curve, though single readings can be large or run the other way; the % refers to the polarisation; note: % of control where 0% means no effect
IDH1 autofl: autofluorescence interference, mutant IDH1 hit counter-screen; 750 tested, under 10 active; Resorufin detection reagent fluorescence interference, cell-free; shares compounds with IDH1 R132H inh; AID 623980; inhibition of signal, % at 51.2 µM;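 note: 0% = wells with normal resorufin and full inhibition = wells lacking resorufin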
IDH1 WT: inhibits human wild-type IDH1, mutant selectivity check | shares compounds with IDH1 R132H inh | WT IDH1 enzyme, NADPH diaphorase/resazurin fluorescence | Potency, µM (top dose mostly 115 µM), without a hit: top-dose activity change, negative = inhibition, hits mostly inhibitors | hit rate 9% among 750 | AID 623995;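 note: potency is the fitted concentration of half-maximal effect; 0% = full WT IDH1 enzyme control and full inhibition = no enzyme wells; nearly all actives have a fitted effect of over 55% in size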
Target sequence (O75874 whole entry, looked up): as the sequence (O75874 whole entry R132H, stated change not applied) above, with H132R counted along it
mIDH1 confirm: confirmation of human mutant IDH1 inhibitors; shares compounds with IDH1 R132H inh; IDH1 R132H enzyme, NADPH diaphorase/resazurin fluorescence; Potency, µM (series often up to 76.6 µM), without a hit: at the top dose activity change, negative = inhibition, hits mostly inhibitors; hit rate 83% among 750; AID 624002; note: potency is the fitted concentration of half-maximal effect; nearly all actives have a fitted effect of over 50% in size
* hit, by the source's call; i = inactive; u = inconclusive; x = no result given. Most compounds without a hit are left out; they make up all but 0.54% or so of the library. Unless noted, calls come from the whole dose curve; as a rule, active = well fitted curve in the direction sought with a large enough effect; inconclusive = small, poorly fitted or top-dose-only effect, or another doubt; inactive = no such curve, though single readings can be large; an effect the other way counts as inactive or inconclusive.

SMILES | Menin MLL FP TR | CXXC DNA block | IDH1 R132H inh | Akt phos inh | LDHA inh | Menin MLL FP FL | IDH1 autofl | IDH1 WT | mIDH1 confirm
Cc1ccc(-c2cc(C(F)F)n3ncc(C(=O)N4CCCCC4c4cccnc4)c3n2)cc1 (configuration not stated) | u | -3% | u | i | -1 | 3 | -5 | 6% | 35µM*
COc1cccc(C(=O)N2CCN(C3CCN(Cc4ccccc4)CC3)CC2)c1 | 1% | u | x | x | x | 3 | x | x | x
COC(=O)CCNC(=O)CCC1CCCC1 | x | x | x | x | 13 | x | x | x | x
O=C1CCSC2(C(=O)N(Cc3ccc(F)cc3)c3ccccc32)N1c1ccc(F)c(F)c1 (configuration not stated) | x | x | 40µM* | x | -2 | x | -5 | -7% | 14µM*
COc1ccc(-c2c3c(=O)n(C)c(=O)n(C)c3c3n2-c2ccccc2NC3c2ccc(O)cc2O)cc1 (configuration not stated) | x | x | 35µM* | x | 1 | x | -5 | -27% | 8.9µM*
Cc1cccc(Cn2c(SCC(N)=O)nc3c2c(=O)[nH]c(=O)n3C)c1 | x | x | x | x | 1 | x | x | x | x
CN(C)S(=O)(=O)c1ccc(C(=O)OCc2nnc(-c3ccccc3)o2)cc1 | x | -7% | 13% | i | -2 | -2 | x | x | x
COC(=O)C1=C(C)N(c2ccccc2)C(=O)CC1C(=O)Nc1cc(OC)c(OC)c(OC)c1 (configuration not stated) | x | x | x | x | -6 | x | x | x | x
COc1cc(-c2nc3c(c(C)nn3-c3ccccc3)c3cc(OC)c(OC)cc23)ccc1O | u | -2% | u | i | 1 | 0 | 1 | 0% | 10µM*
COc1ccc(-c2cc(=O)c3cc(F)ccc3[nH]2)cc1 | u | -3% | 11% | i | -3 | u | x | x | x
Cc1ccc(N(C(=O)c2nsc(Cl)c2Cl)C(C(=O)NC2CCCC2)c2ccc(O)cc2)cc1C (configuration not stated) | 1% | 5% | u | i | -7 | 0 | 1 | 16% | 14µM*
CCCOc1ccc(C2C(C(=O)c3ccc(C)o3)=C(O)C(=O)N2Cc2ccco2)cc1OCC (configuration not stated) | -21% | -14% | 52µM* | i | -1 | -3 | -1 | 6% | u
Cc1ccc(N2CCN(C(C(=O)O)c3cn(CC(=O)O)c4ccccc34)CC2)c(C)c1 (configuration not stated) | x | x | x | x | -2 | x | x | x | x
Cc1ccc(-c2nsc(NC(=O)c3oc4ccc(Cl)cc4c3C)n2)s1 | x | x | x | x | -17 | x | x | x | x
CCCn1c(=N)c(S(=O)(=O)c2ccccc2)cc2c(=O)n3ccccc3nc21 | x | 0% | 40µM* | i | -5 | 7 | 4 | 7% | 20µM*
COc1cccc(C2c3c(-c4ccccc4O)n[nH]c3C(=O)N2CCc2ccc(OC)c(OC)c2)c1 (configuration not stated) | x | x | u | x | -12 | x | -1 | 10% | 25µM*
CCOc1ccc(NC(=O)c2c[nH]n3c(=O)cc(C4CCN(C(=O)OC(C)(C)C)CC4)nc23)cc1 | x | -21% | 52µM* | i | -13 | 4 | -13 | 50µM* | 25µM*
C=CCn1c(SCC(=O)N2CCN(C(=O)c3ccco3)CC2)nc2sc(CC)cc2c1=O | -7% | -3% | u | i | -7 | 0 | -1 | 14% | 18µM*
CCc1ccc(-c2nn(CC)c(=O)c3c2CCCC3)cc1S(=O)(=O)NC1CCCC1 | x | x | x | x | 14 | x | x | x | x
CCOCCCN1C(=O)c2[nH]nc(-c3ccccc3O)c2C1c1ccc(CC)cc1 (configuration not stated) | x | x | u | x | 3 | x | -2 | -7% | u
Cc1cc(=O)[nH]c(SCC(=O)Nc2ncc(S(=O)(=O)c3ccc([N+](=O)[O-])cc3)s2)n1 | u | 13% | u | i | 2 | 3 | 4 | u | -17%
Cc1ccc(OCCCSc2nc(-c3ccc(C(C)(C)C)cc3)nc3cc(=O)[nH]n23)cc1C | x | x | 40µM* | x | -4 | x | 0 | u | 25µM*
CC(C)c1ccc(NC(=O)C(c2ccccc2)N2CC(=O)Nc3ccccc32)cc1 (configuration not stated) | 5% | 25% | u | i | 3 | 4 | 0 | -2% | 25µM*
CCN1CCC(N(Cc2ccc3c(c2)OCO3)C(=O)Nc2ccc(OC)c(OC)c2)CC1 | x | x | x | x | -3 | x | x | x | x
Cc1cc(N2CCCCC2)nc2ccc(NC(=O)c3cccc(F)c3)cc12 | x | x | 8% | x | 3 | x | x | x | x
SMILES | Menin MLL FP TR | CXXC DNA block | IDH1 R132H inh | Akt phos inh | LDHA inh | Menin MLL FP FL | IDH1 autofl | IDH1 WT | mIDH1 confirm
Cc1cc(CNC(=O)N2CCN(CC(=O)Nc3ccccc3C(F)(F)F)CC2)ccc1F | x | x | x | x | 5 | x | x | x | x
O=C(NCc1ccccn1)C1CC(c2ccc(Cl)c(Cl)c2)=NO1 (configuration not stated) | -21% | 19% | -2% | i | 0 | 2 | x | x | x
O=C(C=P(c1ccccc1)(c1ccccc1)c1ccccc1)c1ccccc1-c1ccccc1C(=O)C=P(c1ccccc1)(c1ccccc1)c1ccccc1 | x | x | 23µM* | i | 1 | x | 2 | u | 3.2µM*
CC(=O)Oc1ccc(-c2cc3ccc(OC(C)=O)cc3oc2=O)cc1 | x | x | 3% | i | -9 | x | x | x | x
Cc1ccccc1CN(C)CC(O)COc1ccc(-c2ccccc2)cc1 (configuration not stated) | x | x | x | x | -4 | x | x | x | x
Cc1cccc(N2C(=O)CCSC23C(=O)N(Cc2ccc(F)cc2)c2ccccc23)c1 (configuration not stated) | x | x | u | x | 2 | x | -2 | -17% | 20µM*
Cc1ccc(OCCn2c(CN3CCOCC3)nc3ccccc32)cc1 | x | x | x | x | 2 | x | x | x | x
CCCc1cc(N2CCN(C(=O)c3ccco3)CC2)n2c(nc3ccccc32)c1C#N | 5% | 2% | u | i | 0 | 3 | -4 | u | 40µM*
Cn1c(=O)c2c(nc(Sc3nncn3Cc3ccccc3)n2C)n(C)c1=O | x | x | x | x | -7 | x | x | x | x
CCOC(=O)c1cc(-c2ccc(/C=C3/C(=O)N(c4ccc(C(=O)O)cc4)N=C3C)o2)ccc1Cl | u | -2% | u | i | -2 | -21 | 4 | 5µM* | 1.3µM*
